These results are taken from PubChem BioAssay (NCI).

Where “and” joins values, the source holds several entries; their conditions need not be identical. Identical values can stand only once. The panel holds about 83,000 compounds, 20% with a hit somewhere; the sample as a whole holds those more often.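 Step 1: grow cells in 96-well plates. Step 2: add test compound at a single concentration. Step 3: incubate 48 h. Step 4: record percent growth.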 Calls of active or inactive are those of the source. The calls were made as follows: active = growth percent below 10; inactive = the rest.

This assay deals with MDA-MB-468 breast. Put plainly: NCI-60 one-dose screen, 48 h (100 = growth as untreated, 0 = no growth, -100 = all killed). The following applies: 10 µM unless noted.
As for `CC(=O)Nc1ccc(Sc2ccc(NC(C)=O)cc2)cc1`, the growth was 100% (inactive).
Consider `N=C(N)c1ccc(-c2ccc(-c3cc(Cl)cc(Cl)c3)o2)nc1`, for which the growth is -73.9% (active).
Regarding `COc1cc(CCc2cc(NC(=O)c3ccc(N4C[C@@H](C)N[C@@H](C)C4)cc3)n[nH]2)cc(OC)c1`, the growth was 71.3% (inactive).
On to `CN(C)C1CCN(C(=O)c2ccc(NC(=O)Nc3ccc(-c4nc(N5CCOCC5)nc(N5CCOCC5)n4)cc3)cc2)CC1`, for which the growth was -49.1% [2.5 µM] (active).
Take `Cc1nn(-c2ccccc2)cc1/C=N/Nc1nc(Nc2ccccc2)nc(Nc2ccc(S(N)(=O)=O)cc2)n1`: the growth was -37.1% (active).
Regarding `Cc1ccc(Nc2nccc(N(C)c3ccc4c(C)n(C)nc4c3)n2)cc1S(N)(=O)=O`, the growth was 34.1% (inactive).
With `CN1CCCCC1CCN1c2ccccc2Sc2ccc(Cl)cc21` (stereo not given) the figure was 30.2% (inactive); with `CCOC(=O)Cn1nnc(-c2ccc(OCc3ccccc3F)cc2)n1`, 90.4% (inactive).
In the case of `C/C=C/CSC(C)(C)C(=O)NC`, the growth was 96.4% (inactive).
For the compound `COc1cnc2c(c1)C(=O)c1c-2n(CCCn2ccnc2)c(=O)c2cc(F)ccc12`, the growth was -35.7% (active).
With `CN(C)C(=O)c1cc2cnc(Nc3ccc(-c4csc5c(=O)cc(N6CCOCC6)oc45)cc3)nc2n1C1CCCC1` the figure was -5.41% (active); with `O=C(Nc1ccc(Cl)c(Cl)c1)Nc1ccc(Cl)c(Cl)c1`, -78.5% (active) and 10.4% (inactive); with `N=c1ccn2c(n1)O[C@@H]1[C@@H](O)[C@H](CO)O[C@@H]12`, 77.1% (inactive).
`CC(=O)Nc1ccc(NC(=O)Nc2cccc(-c3nc(-c4ccc(NC(=O)c5cccs5)cc4Cl)no3)c2)cc1C(F)(F)F`: the growth is -77.7% (active).
With `CCOc1cc(Cl)c(C(C)NC(=O)c2cccc(OC)c2)cc1OCC` (stereo not given) the figure was -61.6% (active); with `CC(C)(C)c1ccc(S(=O)(=O)N[C@H]2CC[C@H]3[C@@H]4CCc5cc(O)ccc5[C@H]4CC[C@]23C)cc1`, 57.8% (inactive); with `Oc1ccc(CCC2CCNc3ccccc32)cc1` (stereo not given), 46.8% (inactive).
As to `COC1OCC(O)C(O)C1O` (stereo not given), the growth was 100% (inactive).
Then `Cn1cc(-c2nc(N)nnc2-c2c[nH]c3ccc(Br)cc23)c2cc(Br)ccc21`, with 6.33% (active); and `O=C(OC(CO)C(=O)NC12CC3CC(CC(C3)C1)C2)c1ccc(Cl)cc1` (stereo not given), with 95.3% (inactive).
As to `O=C1Nc2c(ccc(Cl)c2Cl)/C1=C/c1ccc([N+](=O)[O-])cc1`, the growth was 103% (inactive).
As to `Cc1cc2c(c(C)c1Cl)C(=O)/C(=C/c1ccco1)O2`, the growth was -2.58% (active).
With `COc1ccc(-c2nc3sccn3c2-c2ccnc(NCCNS(=O)(=O)c3ccc(C(F)(F)F)cc3)n2)cc1` the figure was 30.2% (inactive); with `COc1cc(-c2nn(-c3cccc(NC(=O)c4ccccc4)c3)cc2-c2ccncc2)ccc1Cl`, -19.7% (active); with `O=S(=O)(c1ccccc1)N1CCCN(c2nc(-c3ccccc3)nc3nc(-c4ccccc4)oc23)CC1`, 116% (inactive).
With `OCCn1cc(-c2nc(-c3c[nH]c4ncccc34)cs2)c2cc(F)ccc21` the figure was -11.1% (active).
Then `COc1ccc2[nH]cc(C(c3ccc(Cl)cc3)N3CCCC3)c2c1` (stereo not given), with 84% (inactive).
As for `Cc1cc(=O)n2nc(-c3c[nH]c4ccccc34)sc2n1`, the growth is 88.8% (inactive).
With `Cc1cc(C#Cc2ccccc2)ccc1-n1c(/C=C/c2cc(O)ccc2O)nc2ccccc2c1=O` the figure was -36.5% (active); with `CCOC(=O)c1ccccc1SC(C[N+](=O)[O-])c1ccccc1` (stereo not given), 63.7% (inactive).
With `O=C1Cc2ccccc2C(=O)O1` the figure was 112% (inactive); with `CC/C=C\C/C=C\C[C@H]1C/C=C2/C(=O)C=C[C@H]2C/C=C\CCC(=O)O1`, -7.14% (active); with `CC1(C)OC2OC3C(CN)OC(c4ccccc4)OC3C2O1` (stereo not given), 116% (inactive).
With `CC(C)(C)[Si](C)(C)O[C@H]1C(=O)C=CN2CC=C[C@@H]12` the figure was 99.4% [100 µM] (inactive); with `Fc1cc(Nc2ccc3c(OCCCN4CCOCC4)cccc3n2)ccc1Cl`, 28.5% (inactive); with `COC1OC(C(O)C(O)CO)C(O)C(O)C1O` (stereo not given), 101% (inactive).
For `O=S(=O)(Nc1ccc(I)cc1F)c1ccc(-c2cnc(C3CC3)o2)cc1`, the growth was -9.07% (active).
As for `O=C1/C(=C/C=C/c2ccco2)SC(=S)N1Cc1ccccc1`, the growth is 58.5% (inactive).
Take `CC(O)CN(CC(C)O)N(CC(C)O)CC(C)O` (stereo not given): the growth was 105% (inactive).
Then `COc1cc2c(cc1OC)-c1cc(OC)c(OC)cc1C(CN(C)C)C2` (stereo not given), with 66.4% [100 µM] (inactive).
